Test results: PubChem BioAssay (NCATS)
Results filed as inconclusive are left out. A call without a number means that no potency is given here. Activity calls are given as the source filed them. Calls come from the whole dose curve; as a rule, active = well fitted curve in the direction sought with a large enough effect; inconclusive = small, poorly fitted or top-dose-only effect, or another doubt; inactive = no such curve, though single readings can be large; an effect the other way counts as inactive or inconclusive.

Experiments:
[1] = system: Zika virus NS2B-NS3 protease (linked construct); assay: Primary screen NINDS Rhodamine qHTS for Zika virus inhibitors (AID 1347160); note: nearly all actives have a fitted effect of over 55% in size
In short: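 Purified linked NS2B-NS3 protease (NS2B hydrophilic domain joined to NS3 protease by flexible linker), 25 nM in 10 mM Tris-HCl pH 8.0, 0.01% Tween 20. Compounds titrated, 15 min preincubation at room temperature; 1.5 microM Rhodamine110 substrate, FITC fluorescence change over 15 min.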

[2] = biological target: Calcium and integrin-binding protein 1 (Homo sapiens) (UniProt Q99828); assay: Primary qHTS for Identification of Calcium Integrin Binding Protein 1 (CIB1) Competitor (AID 1508620);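 note: GST tagged CIB1 binding a fluorescein labelled alphaIIb integrin peptide tracer; top concentration of the series differs between compounds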
Calcium and integrin-binding protein 1 (Homo sapiens), sequence (Q99828 whole entry, looked up): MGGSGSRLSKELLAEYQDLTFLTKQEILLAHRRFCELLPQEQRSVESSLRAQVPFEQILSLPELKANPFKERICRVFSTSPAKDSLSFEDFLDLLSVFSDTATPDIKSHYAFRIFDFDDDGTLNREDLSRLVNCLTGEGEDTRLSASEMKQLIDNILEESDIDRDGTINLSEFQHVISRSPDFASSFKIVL
In short: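 Fluorescence polarization competition: GST-tagged CIB1 (1 uM final) preincubated with compound 15 min at room temperature, then FITC-labelled alphaIIb peptide (100 nM final) added. After 15 min at room temperature, polarization read at Ex 480/Em 540.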

[3] = Primary qHTS for inhibitors of nuclear receptor binding SET domain protein 2 (NSD2) in an isogenic RCH-ACV NSD2 p.E1099K mutant (9B) (AID 1645876); note: potency is the fitted concentration of half-maximal effect; nearly all actives have a fitted effect of over 70% in size
[4] = Primary qHTS for inhibitors of nuclear receptor binding SET domain protein 2 (NSD2) in an RCH-ACV wild type WT cells (2C) (AID 1645877); note: potency is the fitted concentration of half-maximal effect; nearly all actives have a fitted effect of over 70% in size
[5] = biological target: Luciferin 4-monooxygenase (Photinus pyralis) (UniProt P08659); assay: Primary firefly luciferase (FLuc) qHTS assay for identification of artifact compounds. (AID 1845220); note: nearly all actives have a fitted effect of over 60% in size
In short: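 Enzymatic FLuc inhibition assay: compounds pre-exposed to luciferin/ATP (10 uM each) for 15 min, then purified P. pyralis enzyme at 10 nM added. Read-out: luminescence at 5 min.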

[6] = Primary fluorescence-based thiol-reactive (MSTI) qHTS assay for identification of artifact compounds. (AID 1845221); note: nearly all actives have a fitted effect of over 65% in size; note: potency is the fitted concentration of half-maximal effect
In short: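 Probe: MSTI 4 uM, PBS pH 7.4, 2% DMSO. Incubation 1 h, RT, light-protected. Readout fluorescence 525/598 nm.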

[7] = system: Nanoluciferase (engineered Oplophorus gracilirostris luciferase); assay: Primary Nanoluciferase (NLuc) qHTS assay for identification of artifact compounds. (AID 1845222);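 note: NLuc secreted into diluted conditioned medium of S16 cells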
In short: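 S16 cell supernatant NLuc, 1:55; cpds qHTS; 15 min RT dark; Nano-Glo substrate 1:100, 5 min; luminescence; Hill fit of % inhibition.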

[8] = Primary redox qHTS assay for identification of artifact compounds. (AID 1845223)
In short: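 Amplex Red (25 uM) and HRP (250 mU/mL) in HBSS, with compounds for 15 min, then 250 uM DTT for 30 min, room temperature, dark. Fluorescence 525/598 nm read; normalized to DMSO and 10 uM DA3003; Hill fit.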

C33A = assay: Primary qHTS to identify gynecologic anti-cancer compounds using libraries of approved drugs and bioactive compounds (AID 1345084); conditions: Gynecologic cancer cell panel viability, ATPlite luminescence, 48 h; series mostly up to 57.5 µM; note: nearly all actives have a fitted effect of over 55% in size; note: potency is the fitted concentration of half-maximal effect
In short: (§1)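 Cell viability after 48 h drug treatment, ATPlite luminescence readout; five doses.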

CASKI = assay: as above; conditions: Gynecologic cancer cell panel viability, ATPlite luminescence, 48 h; series mostly up to 57.5 µM
In short: as §1

Es-2 = assay: as above; conditions: Gynecologic cancer cell panel viability, ATPlite luminescence, 48 h; series mostly up to 57.5 µM
In short: as §1

HeLa = assay: as above; conditions: Gynecologic cancer cell panel viability, ATPlite luminescence, 48 h; series mostly up to 57.5 µM
In short: as §1

JEG-3 = assay: as above; conditions: Gynecologic cancer cell panel viability, ATPlite luminescence, 48 h; series mostly up to 57.5 µM
In short: as §1

OV90 = assay: as above; conditions: Gynecologic cancer cell panel viability, ATPlite luminescence, 48 h; series mostly up to 57.5 µM
In short: as §1

Tov112D = assay: as above; conditions: Gynecologic cancer cell panel viability, ATPlite luminescence, 48 h; series mostly up to 57.5 µM
In short: as §1

[9] = biological target: Glutathione peroxidase 1 (Homo sapiens) (UniProt P07203); assay: Primary qHTS Assay for Inhibitors of Recombinant Selenoprotein Glutathione Peroxidase 1 (GPX1) (AID 1845191); note: nearly all actives have a fitted effect of over 65% in size; note: potency is the fitted concentration of half-maximal effect
Glutathione peroxidase 1 (Homo sapiens), sequence (P07203 whole entry, looked up): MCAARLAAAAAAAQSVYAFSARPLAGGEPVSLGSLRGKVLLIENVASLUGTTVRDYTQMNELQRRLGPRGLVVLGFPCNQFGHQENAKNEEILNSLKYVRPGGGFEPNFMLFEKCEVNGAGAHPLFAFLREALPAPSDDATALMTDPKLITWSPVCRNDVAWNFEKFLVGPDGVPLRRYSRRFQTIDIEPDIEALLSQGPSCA
In short: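 GR-coupled assay: compounds preincubated 30 min at room temperature with GPX1, then reaction started with CHP; final 10 nM GPX1, 1 mM GSH, 0.5 mM CHP, 0.5 mM NADPH, 100 nM GR, 0.01% BSA, pH 7.5 Tris buffer. NADPH fluorescence (340/450 nm) read at 0 and 15 min.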

[10] = biological target: Phospholipid hydroperoxide glutathione peroxidase GPX4 (Homo sapiens) (UniProt P36969); assay: Primary qHTS Assay for Inhibitors of Recombinant Selenoprotein Glutathione Peroxidase 4 (GPX4) (AID 1845192); conditions: outcome: dose series up to 50 µM unless noted; note: nearly all actives have a fitted effect of over 65% in size
Phospholipid hydroperoxide glutathione peroxidase GPX4 (Homo sapiens), sequence (P36969 whole entry, looked up): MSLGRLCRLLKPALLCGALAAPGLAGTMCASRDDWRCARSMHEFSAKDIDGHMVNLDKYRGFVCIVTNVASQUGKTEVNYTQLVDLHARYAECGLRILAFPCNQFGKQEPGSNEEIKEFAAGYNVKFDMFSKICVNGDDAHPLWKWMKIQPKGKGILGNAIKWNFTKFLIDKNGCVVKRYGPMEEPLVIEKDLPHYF
In short: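 GR-coupled assay: recombinant GPX4 preincubated 30 min with compound at room temperature; final 200 nM GPX4, 1 mM GSH, 0.5 mM cumene hydroperoxide, 0.5 mM NADPH, 100 nM GR, 0.01% BSA, pH 7.5 Tris. NADPH fluorescence (340/450 nm) read at 0 and 15 min.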

PA-1 = assay: Primary qHTS to identify gynecologic anti-cancer compounds using libraries of approved drugs and bioactive compounds (AID 1345084); conditions: Gynecologic cancer cell panel viability, ATPlite luminescence, 48 h; series mostly up to 57.5 µM; note: nearly all actives have a fitted effect of over 55% in size; note: potency is the fitted concentration of half-maximal effect
In short: as §1

Tov-21-G = assay: as above; conditions: Gynecologic cancer cell panel viability, ATPlite luminescence, 48 h; series mostly up to 57.5 µM
In short: as §1

Hek293T = assay: as above; conditions: Gynecologic cancer cell panel viability, ATPlite luminescence, 48 h, control line for the selectivity index; series mostly up to 57.5 µM
In short: as §1

Row | SMILES | Potency [1] | outcome [2] | Potency [3] | Potency [4] | Potency [5] | Potency [6] | Potency [7] | Potency [8] | Potency (C33A) | Potency (CASKI) | Potency (Es-2) | Potency (HeLa) | Potency (JEG-3) | Potency (OV90) | Potency (Tov112D) | Potency [9] | Potency [10] | Potency (PA-1) | Potency (Tov-21-G) | Potency (Hek293T)
1 | CN(C)CC(=O)Nc1ccc2[nH]c(=O)c3ccccc3c2c1 | inactive | inactive | 20.5 µM (active) | 23 µM (active) | inactive | inactive | inactive | inactive | inactive | inactive | inactive | inactive | inactive | inactive | inactive | – | – | – | – | –
2 | C=C1C(=O)O[C@@H]2/C=C(/C)CC3C=C(C[C@H](OC(=O)/C(C)=C\C)[C@@H]12)C(=O)O3 (some centres undefined) | inactive | inactive | 16 µM (active) | 3.58 µM (active) | inactive | – | inactive | inactive | inactive | inactive | inactive | inactive | inactive | inactive | inactive | inactive | inactive | inactive | inactive | –
3 | COc1ccc(C2(CNC(=O)[C@](C)(Cc3c[nH]c4ccccc34)NC(=O)Nc3ccc([N+](=O)[O-])cc3)CCCCC2)nc1 | – | inactive | – | 20.5 µM (active) | inactive | inactive | – | inactive | inactive | inactive | inactive | inactive | inactive | inactive | inactive | inactive | inactive | inactive | inactive | inactive
4 | CC(=O)N1CCN([C@H]2CCN(C(=O)N(C)[C@H](C)c3cc(C(F)(F)F)cc(C(F)(F)F)c3)[C@@H](c3ccc(F)cc3C)C2)CC1 | inactive | inactive | – | 14.5 µM (active) | inactive | inactive | – | – | inactive | inactive | inactive | inactive | inactive | inactive | inactive | inactive | inactive | inactive | inactive | inactive
5 | Fc1ccccc1CNCc1ccc(-c2ccnc3[nH]ccc23)cc1 | inactive | inactive | 16.3 µM (active) | 11.5 µM (active) | inactive | inactive | inactive | inactive | inactive | inactive | inactive | inactive | inactive | inactive | inactive | 25.5 µM (active) | – | inactive | inactive | inactive
6 | Cc1cc(N=Nc2ccc(S(=O)(=O)Nc3ccccn3)cc2)c(N)cc1O | inactive | – | 8.17 µM (active) | 5.78 µM (active) | – | 597 nM (active) | – | inactive | inactive | – | – | 4.47 µM (active) | inactive | – | – | inactive | – | 8.91 µM (active) | – | –
7 | CNc1cc(OC)c(C(=O)N[C@@H]2CCN(Cc3ccccc3)[C@@H]2C)cc1Cl | inactive | inactive | 20.5 µM (active) | – | inactive | inactive | inactive | inactive | inactive | inactive | inactive | inactive | inactive | – | inactive | – | inactive | inactive | inactive | inactive
8 | Cc1c(C(=O)NCCCO)cnn1-c1nc(-c2cccc(C(F)(F)F)c2)cs1 | inactive | inactive | 25.8 µM (active) | 25.8 µM (active) | inactive | inactive | inactive | – | inactive | – | inactive | inactive | inactive | inactive | inactive | inactive | – | inactive | inactive | inactive
9 | C[C@@H](O[C@H]1OCCN(Cc2n[nH]nc2CN(C)C)[C@H]1c1ccc(F)cc1)c1cc(C(F)(F)F)cc(C(F)(F)F)c1 | inactive | inactive | 16.3 µM (active) | 14.5 µM (active) | inactive | inactive | inactive | – | inactive | inactive | inactive | inactive | inactive | inactive | inactive | inactive | inactive | inactive | inactive | inactive
